From PubChem BioAssay (EPA / NIEHS) come the findings set out here.

Records with an inconclusive call do not appear. Calls of active or inactive are those of the source. The calls were made as follows: active = hit-call score of the fitted dose curve at least 0.9, where 1 is the maximum; inconclusive = response in the unintended direction; inactive = score below 0.9.

This assay deals with human Constitutive Androstane Receptor (CAR), NR1I3 (gene 9970) (UniProt Q14994). As to the kind of experiment: NVS_NR_hCAR_Agonist: NovaScreen (NVS) Nuclear Receptor Binding Assay for human Constitutive Androstane Receptor Agonism (CAR) (AID 2283328). As for the experimental part: NVS_NR_hCAR_Agonist is a biochemical, single-readout assay that uses extracted gene-proteins in a cell-free assay. Measurements were taken 1 hour after chemical dosing in a 384-well plate.NVS_NR_hCAR_Agonist is one of one assay component(s) measured or calculated from the NVS_NR_hCAR_Agonist assay. It is designed to make measurements of fluorescent resonance energy transfer, a form of binding reporter, as detected with fluorescent resonance energy transfer signals by Time-Resolved Fluorescence Resonance Energy Transfer (TR-FRET) technology.Data from the assay component NVS_NR_hCAR_Agonist was analyzed into 1 assay endpoint. This assay endpoint, NVS_NR_hCAR_Agonist, was analyzed in the positive analysis fitting direction relative to DMSO as the negative control and baseline of activity. Using a type of binding reporter, gain-of-signal activity can be used to understand changes in the binding as they relate to the gene NR1I3. Furthermore, this assay endpoint can be referred to as a primary readout, because the performed assay has only produced 1 assay endpoint. To generalize the intended target to other relatable targets, this assay endpoint is annotated to the nuclear receptor intended target family, where the subfamily is non-steroidal.
Chain of human Constitutive Androstane Receptor (CAR), NR1I3 (gene 9970) (Q14994 whole entry, looked up): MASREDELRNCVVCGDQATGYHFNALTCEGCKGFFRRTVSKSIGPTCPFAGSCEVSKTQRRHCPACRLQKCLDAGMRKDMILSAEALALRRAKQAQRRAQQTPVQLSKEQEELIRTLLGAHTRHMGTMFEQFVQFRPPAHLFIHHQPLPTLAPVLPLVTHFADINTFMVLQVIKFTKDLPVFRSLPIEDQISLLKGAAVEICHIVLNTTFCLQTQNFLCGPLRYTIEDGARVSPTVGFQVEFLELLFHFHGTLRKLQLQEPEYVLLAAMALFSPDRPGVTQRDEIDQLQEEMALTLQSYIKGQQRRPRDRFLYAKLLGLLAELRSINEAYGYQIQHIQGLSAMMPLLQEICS
Binding assays used specific radioligands (tritiated, iodinated) with non-radioactive competitive displacement ligands in agonist or antagonist protocols (as indicated) and various reference compounds and inhibitors to titrate specific binding to receptors and transporters. Most enzyme assays (CYPs, kinases, phosphatases, proteases, HDACs) used recombinant protein and specific substrates (fluorescence mostly, some colorimetric and radioactive) and inhibitors, followed by a biochemical separation of substrate and product. All assays for the biochemical HTS were initially run in duplicate at a single concentration (10 uM for CYP450 assays and 25 uM for all others). Assay-chemical combinations meeting a pre-defined threshold (e.g., 30% inhibition and other criteria defined below) were then run in singleton concentration-response format with maximum concentration of 20 uM for CYPs and 50 uM for all others. Each assay was run with positive and negative controls, and concurrent controls on every plate. The follow-up (secondary) screen tested active chemical-pairs in concentration series, as well as a few additional assays not tested in the primary screen, some selected negative inactives, and several cases re-run in the concentration series for confirmatory purposes.
As to `Cc1cc(N=Nc2ccccc2C)ccc1N`, the molecule was called inactive.
In the case of `c1ccc2c(c1)-c1cccc3cccc-2c13`, the molecule was classed as inactive.
For `CCCSC(=O)N(CCC)CCC` the value was “inactive”; for `CC(C)(C)OOC(C)(C)CCC(C)(C)OOC(C)(C)C`, “inactive”; for `Nc1ccc(N=Nc2ccccc2)cc1`, “inactive”.
